Results with a measured potency or affinity are listed apart. Unmarked numbers belong to inactive results.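 Rule for the calls: active = cell-killing compounds whose fitted half-effect concentration is at most twice their highest valid dose; inconclusive = flat curve with 30 to 70% signal loss, or poor fit; inactive = the rest.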
Test: cytotoxicity in A549 cells, dose response, cytotoxicity control, cell-based, CellTiter-Glo luminescence, cherry-pick (AID 743484)
Settings: A549 viability, CellTiter-Glo ATP luminescence, 72 h; series mostly up to 26 µM; activity change, negative = cytotoxicity: at the top concentration

Compound | activity change, negative = cytotoxicity
CC[C@H]1OC(=O)[C@H](C)[C@@H](O[C@H]2C[C@@](C)(OC)[C@@H](O)[C@H](C)O2)[C@H](C)[C@@H](O[C@@H]2O[C@H](C)C[C@H](N(C)C)[C@H]2O)[C@](C)(O)C[C@@H](C)[C@@H]2N[C@@H](COCCOC)O[C@H]([C@H]2C)[C@]1(C)O | -8.75 unspecified
COc1ccc(-n2cc(-c3ccccc3)c3c(N4CCOCC4)ncnc32)cc1 | 19.9 unspecified
COc1ccc(Nc2oc(-c3ccco3)nc2S(=O)(=O)c2ccc(F)cc2)cc1 | 9.83 unspecified
COc1ccc2[nH]c3c(=O)n(CCCCC(=O)NCCC(C)C)c(=S)[nH]c3c2c1 | 32.3 unspecified
COc1ccc(Cn2c(-c3ccc(Cl)cc3)c[n+]3ccccc23)cc1 | -1.67 unspecified
Cc1[nH]c(=S)sc1Cc1ccc(Cl)c(Cl)c1 | 19.8 unspecified
COC(=O)c1c(NC(=O)CCC(=O)O)sc(Cc2ccccc2)c1C | 4.37 unspecified
COc1cccc(C(=O)Nc2cc(C)nn2-c2ccccc2)c1OC | -3.18 unspecified
Cc1noc(C)c1NC(=O)Nc1ccc2c(c1)C(=O)N([C@H](C)CO)C[C@@H](C)[C@@H](CN(C)C(=O)Nc1ccc3c(c1)OCO3)OCCCC[C@@H](C)O2 | 6.85 unspecified
Cc1c(C(=O)O)sc2nc(CSc3ncc(C(F)(F)F)cc3Cl)[nH]c(=O)c12 | 10.5 unspecified
C[C@@H]1CCCCO[C@H](CN(C)C(=O)CCCN(C)C)[C@H](C)CN([C@@H](C)CO)C(=O)c2cc(NC(=O)Nc3cccc4ccccc34)ccc2O1 | 27.8 unspecified
Cc1ccc(S(=O)(=O)N2CC[C@H]3[C@H](CO)Nc4ccc(Br)cc4[C@H]32)cc1 | -0.943 unspecified
Cc1cc(C)c(OCCNC(=O)c2ccccc2Sc2ccccc2C#N)c(C)c1 | -7.36 unspecified
CCOc1ccccc1NC(=O)c1ccc2ccccc2c1 | 6.53 unspecified
C[C@@H]1CCCCO[C@H](CN(C)CC2CC2)[C@H](C)CN([C@@H](C)CO)C(=O)c2cc(NC(=O)Nc3cccc4ccccc34)ccc2O1 | 0.732 unspecified
CCn1c(-c2cc(-c3ccc(OC(C)C)cc3)nc3ccccc23)n[nH]c1=S | 10.4 unspecified
CCOC(=O)c1c(NC(=O)Cc2cccs2)sc(C)c1C | 12 unspecified
Cc1ccc(C)c(NC(=O)CSc2nc3nc(-c4cccs4)cc(C(F)(F)F)c3c(=O)[nH]2)c1 | 28.3 unspecified
O=C(O)c1cc([N+](=O)[O-])ccc1NCc1ccccc1 | 10.3 unspecified

Source: PubChem BioAssay AID743484 (Broad Institute, 2014)
